Most compounds without a hit are left out; they make up all but 1.8% or so of the library.
p53ts 39C tox = qHTS Screen for Compounds that Selectively Target Cancer Cells with p53 Mutations: Cytotoxicity of p53ts Cells at the Nonpermissive Temperature; H1299-p53A138V viability at 39C, ATP luminescence, 24 h; hit rate 1.5% among 130,000; AID 902, 2007; Potency, µM (series often up to 46.1 µM), for inactives: top-dose activity change, negative = cell killing, hits mostly cytotoxic; note: % is set by controls: 0 for no effect and ±100 for the full control effect; nearly all actives have a fitted effect of over 55% in size
p53ts 32C kill = qHTS Screen for Compounds that Selectively Target Cancer Cells with p53 Mutations: Cytotoxicity of p53ts Cells at the Permissive Temperature. H1299-p53A138V at 32C, ATP luminescence viability, 24 h. Potency, µM (highest dose often 46.1 µM), without a hit: at the top dose activity change, negative = cytotoxicity, hits mostly cytotoxic. hit rate 0.93% among 130,000. AID 924, 2007;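 note: 0% = DMSO and -100% = full killing by reference compound; nearly all actives have a fitted effect of over 55% in size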
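Cells: H1299 p53ts (A138V), 600/well, pre-incubated 16–30 h at 37C. Cpd up to 46 uM, 24 h, 32C. Readout: ATPlite luminescence, 20 min RT. Normalization: DMSO vs tamoxifen 100 uM. AC50 by Hill equation.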
Peg3 imprint = qHTS Assay for Compounds that Induce Erasure of Genomic Imprints. mouse ES Peg3-LacZ reporter, beta-gal luminescence, 40 h. Potency, µM (titrated, usually from 60.7 µM), for inactives: at the top dose activity change, positive = activation, hits mostly activators. hit rate 0.02% among 110,000. AID 1948, 2009
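Readout: BetaGlo luminescence (5 min, room temp) for LacZ from the normally silent maternal Peg3 allele in female Peg3LacZ-Neo ES cells. Cells 300/well, 40 h, 37C, 5% CO2. Data normalized per plate to negative controls.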
IkB sig inh = IkB Signaling; AID 445, 2006; hit rate 0.04% among 110,000; Potency, µM (doses to about 57.1 µM), for the others: at the highest dose IkBa stabilization activation; ABC-DLBCL IkBa-CBG/CBR dual luciferase ratio, 4 h; response scale: scaled: untreated 0%, proteasome inhibitor 100%; active = well fitted curve in the direction sought with a large enough effect in the signal ratio, not every such curve was filed as active; inconclusive = small, poorly fitted or top-dose-only effect, or a change in a side signal; the % refers to the signal ratio;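 note: the direction sought is a rising ratio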
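Curves were fitted separately to fusion (green), unfused (red) and ratio luminescence, then classed by r2, magnitude and activity. Cells: OCI-Ly3, 4 h compound plus doxycycline at 37C; 10 uM MG-132 defined full response.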
The depositor's hits bear a star; ? = inconclusive; nt = no result shown; [ ] = dose if it differs, or a comment. Unless noted, calls come from the whole dose curve; as a rule, active = well fitted curve in the direction sought with a large enough effect; inconclusive = small, poorly fitted or top-dose-only effect, or another doubt; inactive = no such curve, though single readings can be large; an effect the other way counts as inactive or inconclusive. Potency is the fitted concentration of half-maximal effect.

SMILES	p53ts 39C tox	p53ts 32C kill	Peg3 imprint	IkB sig inh
CCOc1ccccc1CNC(=O)c1ccc(NC(=O)N2CCSc3ncccc32)cc1	4%	8%	-9%[10.9 µM]	?
Oc1ccc(NCc2ccc(OCc3ccccc3)cc2)cc1	20µM*	?	-54%[10.9 µM]	?
COc1cccc2sc(Nc3nnc(-c4ccccc4Cl)o3)nc12	13µM*	?	-49%	?
COC(=O)c1nc2n(n1)C(c1cc(OC)ccc1OC)C=C(c1ccc(Br)cc1)N2 (stereo not drawn)	-47%	12%	-11%[10.9 µM]	?
COc1cccc(NC(CNS(=O)(=O)c2ccc(C)cc2)c2ccccc2)c1 (stereo not drawn)	?	11%	-6%[10.9 µM]	?
O=C(CSc1nc2ccsc2c(=O)n1Cc1ccccc1Cl)NCc1ccc(Cl)cc1	-5%	1%	10%[10.9 µM]	-1%
CCc1ccccc1NS(=O)(=O)c1ccc2oc(=O)c3ncn(C)c3c2c1	-10%	-15%	3%[10.9 µM]	1%
CCCOc1ccc(CN2C(=O)C(=O)c3cccc(C)c32)cc1	16µM*	43%	-26%[10.9 µM]	0%
O=C(O)c1cc(-c2cccs2)nc2cc3c(cc12)OCCO3	10µM*	?	-13%	3%
CCOC(=O)N1CCC(NC(=O)c2ccc3c(c2)N(Cc2ccc(Cl)cc2)C(=O)c2ccccc2S3(=O)=O)CC1	-12%	20%	-6%[10.9 µM]	0%
CC(C)COc1ccc(C(=O)NCc2ccco2)cc1	-6%	-10%	-21%	0%
COc1cccc(-c2nnc(-c3ccc(C(F)(F)F)cc3)o2)c1	-7%	-3%	nt	nt
COc1cccc(O)c1O	6.3µM*	5µM*	-59%	nt
Cc1sc2ncn(CC(=O)N3CCN(c4cccc(Cl)c4)CC3)c(=O)c2c1S(=O)(=O)N1CCC(C)CC1	-20%	15%	-4%[10.9 µM]	?
Cc1nc2c(-c3ccccc3)c(C)nn2c(N)c1-c1ccccc1	?	11µM*	nt	nt
CCCn1c(Nc2nc3ccccc3n2C)nc2ccccc21	10µM*	?	-38%	?
CCCCCCCCCCCCCCCC(=O)NC[C@@H](COP(=O)([O-])OCC[N+](C)(C)C)OCC	-88%	?	nt	-23%
COc1ccc(CCNC(=O)C(C)n2nc(C)c3sc4ccccc4c3c2=O)c(OC)c1 (stereo not drawn)	13µM*	?	-21%[10.9 µM]	?
O=c1c(N2CCc3ccccc3C2)csc2ccc(Br)cc12	-10%	11%	-16%[10.9 µM]	?
Cc1ccc(C2c3c(-c4ccccc4O)n[nH]c3C(=O)N2CCc2ccccc2)cc1 (stereo not drawn)	32µM*	13µM*	-23%[10.9 µM]	?
Cc1nn2cc(-c3ccc(-c4ccccc4)cc3)nc2s1	-22%	-26%	-22%	?
O=C(OCC1OC(OC(=O)c2cc(O)c(O)c(OC(=O)c3cc(O)c(O)c(O)c3)c2)[C@@H](OC(=O)c2cc(O)c(O)c(OC(=O)c3cc(O)c(O)c(O)c3)c2)C(OC(=O)c2cc(O)c(O)c(OC(=O)c3cc(O)c(O)c(O)c3)c2)C1OC(=O)c1cc(O)c(O)c(OC(=O)c2cc(O)c(O)c(O)c2)c1)c1cc(O)c(O)c(OC(=O)c2cc(O)c(O)c(O)c2)c1 (stereo partly drawn)	6.3µM*	10µM*	-83%	nt
Cc1ccc(CNS(=O)(=O)c2cc(C(=O)Nc3cccc(C(F)(F)F)c3)ccc2F)cc1	13µM*	-18%	-8%[10.9 µM]	?
COc1ccc(-c2nc3ccccc3s2)cc1O	2.5µM*	5µM*	nt	?
COc1ccc(OCC(=O)Nc2cccc(OC)c2)cc1	-6%	-11%	2%	?
SMILES	p53ts 39C tox	p53ts 32C kill	Peg3 imprint	IkB sig inh
O=C(N=c1nc2ccccn2s1)c1ccccc1	?	2µM*	-67%	7%
CCc1cccc(C)c1NC(=O)Cn1cc2c(n1)CCCCC2	10%	-3%	-10%[10.9 µM]	?
COc1ccc(-n2c(=O)c3ccc(C(=O)NCc4ccc(C)cc4)cc3n(CC(=O)Nc3ccc(C)cc3)c2=O)cc1	5µM*	?	-15%[10.9 µM]	1%
COc1cccc(-c2cc(C(F)(F)F)n3nc(C)c(-c4ccccc4)c3n2)c1	4%	-7%	7%[10.9 µM]	0%
CCOC(=O)c1nn(-c2ccc3c(c2)CCN3C(C)=O)cc1O	4µM*	5µM*	-64%	0%
Cc1ccc2c(c1)[C@H]1OCC[C@H]1[C@@H](c1ccncc1)N2	11%	-4%	2%	-3%
Cc1ccc(C)c(-n2nnnc2Sc2nnnn2-c2ccccc2)c1	10µM*	-14%	-27%	?
CCOc1ccc2nc(NC(=O)Nc3cccs3)sc2c1	10µM*	16µM*	-56%	?
CC(C)(CC(=O)NCc1ccc(Cl)cc1Cl)CC1=NS(=O)(=O)c2ccccc2N1	-15%	-11%	-3%[10.9 µM]	?
CC(C)(C)Nc1ncnc2c1cnn2-c1ccccc1	10µM*	7.9µM*	-24%	?
COc1ccc(Cl)cc1NC(=O)Cn1c(=O)n(CCCC(=O)NCCc2ccc(OC)c(OC)c2)c(=O)c2ccccc21	?	-19%	-9%[10.9 µM]	?
Oc1c(CN2CCc3ccccc3C2)cc(Cl)c2cccnc12	4µM*	13µM*	-31%	?
CCOc1cc(/C=N/NC(=O)c2cc(-c3cccc(OC)c3)n[nH]2)ccc1O	-4%	3%	nt	nt
Cc1ccc(NC(=O)CCc2c(C)nn(-c3ccc(N4CCCCC4)nn3)c2C)cc1F	13µM*	?	-18%[10.9 µM]	?
CC1Cc2ccccc2N1C(=O)CSc1nc2ccc(NC(=O)COc3ccccc3)cc2s1 (stereo not drawn)	3%	-6%	-13%[10.9 µM]	1%
CCOc1ccccc1NS(=O)(=O)c1ccc2oc(=O)c3ncn(C)c3c2c1	20µM*	?	3%[10.9 µM]	13%
CCCN1Cc2cccc(C(=O)Nc3cc(C)cc(C)c3)c2C1=O	-9%	7%	-14%[10.9 µM]	-2%
CC(C)(C)CC(C)(C)c1ccc(O)c(C[N+](C)(C)[O-])c1	-5%[9.22 µM]	-5%[9.22 µM]	-18%[10.9 µM]	1%[11.4 µM]
O=C(Nc1cccs1)Nc1cc(C(F)(F)F)ccc1Cl	25µM*	-14%	-18%[10.9 µM]	?
Cc1cc(C)c(/C=C2/C(=O)Nc3ccccc32)[nH]1	?	20%	nt	-12%
CCCn1c2ccccc2c2cnn(CC(=O)N3CCC(C)CC3)c(=O)c21	nt	-3%	nt	nt
O=c1c2sc3ccccc3c2n(Cc2ccccc2F)c(=O)n1Cc1ccccc1	-21%	27%	-14%[10.9 µM]	-3%
CCOc1ccc(NC(=O)c2ccccc2CO)cc1	?	?	-63%	?
Oc1c(CN2CCCCC2)cc(Br)c2cccnc12	10µM*	-23%	-27%	?
O=C1NCCCC2c3c(cc(Br)c(O)c3Br)OC12N1CCOCC1 (stereo not drawn)	9%	9%	-1%	-1%
CCN(CCCNC(=O)c1cc2cc3cc(C)ccc3nc2s1)c1cccc(C)c1	13%	-4%	-7%[10.9 µM]	?
O=C(C1CCN(c2ncnc3c2nc2n3CCCCC2)CC1)N1CCN(c2cccc(Cl)c2)CC1	nt	3%	nt	nt
NC(=O)c1ccccc1N/C=C/C(=O)c1ccccc1	10µM*	5µM*	-87%	?
